# Values joined by “and” are separate entries in the source; they are usually repeats but may differ in a detail not shown here. Equal values may be shown once. Active and inactive are the calls of the source. How the source made its calls: active means hit-call score of the fitted dose curve at least 0.9, where 1 is the maximum; inactive means score below 0.9.
# Read-out: Actin alpha 1 (ACTA1), ACTA1 (gene 58)
# Experiment: BSK_MyoF_ACTA1: BioMAP Diversity Plus: MyoF Assay for Actin alpha 1 (ACTA1) Biomarker Activity (AID 2284244)
# Conditions: primary human lung fibroblasts
# Description: BSK_MyoF is a cell-based, multiplexed-readout assay that uses lung fibroblasts, […], with measurements taken at 24 hours after chemical dosing in a microplate: 96-well plate.BSK_MyoF_ACTA1 is an assay component measured in the BSK_MyoF assay. It measures a-SMA antibody related to regulation of gene expression using ELISA technology.Data from the assay component BSK_MyoF_ACTA1 was analyzed at the endpoint, BSK_MyoF_ACTA1, in the positive analysis fitting direction relative to DMSO as the negative control and baseline of activity. Using a type of binding reporter, gain or loss-of-signal activity can be used to understand protein changes. To generalize the intended target to other relatable targets, this assay endpoint is annotated to the 'cell adhesion molecules' intended target family, where the subfamily is 'actin'.
# The levels of cell surface (or secreted, indicated by the prefix "s") biomarker endpoints were measured by ELISA. Overt cytotoxicity to cells in confluent adherent cultures (all systems other than the BT system) was assessed by measuring total protein levels using sulforhodamine B (SRB) staining in parallel cultures at the time of biomarker measurements, indicated as SRB endpoints. For proliferation assays for adherent cell types, individual cell types are cultured at sub-confluence and relative cell numbers quantified by SRB staining at time points optimized for each system (48 h: 3C and CASM3C systems; 72 h: BT and HDF3CGF systems; 96 h: SAg system). SRB was performed by staining cells with 0.1% SRB after fixation with 10% TCA and reading wells at 560 nm.Viability and proliferation of PBMC (T cells) was quantified by Alamar Blue reduction for the SAg and BT systems. For PBMC viability (referred to as PBMC Cytotoxicity within the assay endpoint names), cells were plated (75,000/well in a 96-well plate) and then chemical samples added for 1 h before addition of activators, SEB and TSST-1 (20 ng/mL final concentration each). Cells were incubated for 90 h. Then, Alamar Blue (20 uL/well) (Invitrogen, Cat DAL1100) was added for 6 h, and the plates were read with a fluorescence microplate reader at 546/580 nm (excitation/emission). For PBMC proliferation, cells were plated and activated as above but incubated for only 16 h prior to addition of Alamar Blue. Plates were read after 6 h.
SMILES,outcome,AC50
O=C(O)C(F)(OC(F)(F)C(F)(F)C(F)(F)F)C(F)(F)F (stereo not drawn),inactive,
CCCCC(CC)COC(=O)c1c(Br)c(Br)c(Br)c(Br)c1C(=O)OCC(CC)CCCC (stereo not drawn),inactive,
O=C(O)C=CC(F)(C(F)(F)F)C(F)(F)F,inactive,
Nc1ccc([N+](=O)[O-])cc1Cl,inactive,
O=S(=O)(F)C(F)(F)C(F)(F)C(F)(F)C(F)(F)C(F)(F)C(F)(F)C(F)(F)C(F)(F)F,inactive,
CC(Cl)CN(C)C (stereo not drawn),inactive,
CCOP(=S)(OCC)SCSc1ccc(Cl)cc1,,3.97 µM (active)
CCOP(=S)(OCC)SCn1nnc2ccccc2c1=O,inactive,
c1ccc2c(c1)sc1ccccc12,inactive,
CCCCC(CC)COP(=O)(Oc1ccccc1)Oc1ccccc1 (stereo not drawn),,8.64 µM (active)
COP(=O)(O)OC,inactive,
CCOP(=S)(S)OCC,inactive,
C=CC(=O)OCC(F)(F)C(F)F,,48.8 µM (active) and 46.5 µM (active)
CCCCOCCOP(=O)(OCCOCCCC)OCCOCCCC,inactive,
Cc1c([N+](=O)[O-])cc2c(c1[N+](=O)[O-])C(C)(C)CC2(C)C,inactive,
ClC(Cl)=C(c1ccc(Cl)cc1)c1ccccc1Cl,,5.45 µM (active)
COP(N)(=S)OC,inactive,
FC(F)(F)C(F)(C(F)(F)F)C(F)(F)C(F)(F)CC1CO1 (stereo not drawn),inactive,
O=c1ssc(Cl)c1Cl,,6.24 µM (active)

SMILES,outcome,AC50
CC(C)(C)c1ccccc1OP(=O)(Oc1ccccc1)Oc1ccccc1,,20 µM (active)
Cc1ccc2c(c1N)C(=O)c1ccccc1C2=O,inactive,
OCC(F)(F)OC(F)(F)C(F)(F)OC(F)(F)C(F)(F)OC(F)(F)CO,,20.5 µM (active) and 30 µM (active)
O=S1(=O)OCC2C(CO1)C1(Cl)C(Cl)=C(Cl)C2(Cl)C1(Cl)Cl (stereo not drawn),inactive,
CC(C)Nc1ccc(Nc2ccccc2)cc1,,22.7 µM (active)
O=P(OCC(Br)CBr)(OCC(Br)CBr)OCC(Br)CBr (stereo not drawn),inactive,
N#Cc1cc([N+](=O)[O-])ccc1N,inactive,
COC(=O)C(F)(F)C(F)(F)OC(F)(C(F)(F)F)C(F)(F)OC(F)=C(F)F (stereo not drawn),inactive,
CC(O)C(F)(F)C(F)(F)F (stereo not drawn),inactive,
NC(=O)C(F)(F)C(F)(F)F,inactive,
CCOP(=S)(NC(C)C)Oc1ccccc1C(=O)OC(C)C (stereo not drawn),inactive,
OCC(F)(F)OC(F)(F)C(F)(F)OC(F)(F)CO,inactive,
O=C(O)C(F)(F)C(F)(F)C(=O)O,inactive,
O=C(O)C(F)(F)OC(F)(F)C(F)(F)OC(F)(F)C(=O)O,inactive,
OCC(F)(F)OC(F)(F)C(F)(F)OC(F)(F)C(F)(F)OC(F)(F)F,,18.3 µM (active) and 11.5 µM (active)
O=C(O)C(F)(F)OC(F)(F)C(F)(F)OC(F)(F)F,inactive,
N#Cc1c(-c2ccc(Cl)cc2)[nH]c(C(F)(F)F)c1Br,,0.329 µM (active)
CCOP(=S)(OCC)SCS(=O)(=O)CC,inactive,
C=CC(=O)OCC(CC)(COC(=O)C=C)COC(=O)C=C,,2.93 µM (active)
